Molecules are shown by their SMILES. Hit rate of the full screen: of about 330,000 compounds, about 5,800 (1.8%) were called active. Rule as the data show it: active = inhibition mostly above about 38% (no sharp cut-off); inactive = mostly below about 40%. What follows is part of a selection rich in actives, with near analogues and random picks from the rest.

The target in this assay is Orexin/Hypocretin receptor type 1 (Homo sapiens) (UniProt O43613). Nature of the assay: antagonists of human orexin 1 receptor (OX1R) (AID 485270).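 Also: 0% = agonist challenge alone and 100% = reference antagonist.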 As to conditions: OX1R-expressing cells, FRET antagonist read-out; at 6.6 µM; stronger effect = higher value.
Sequence of Orexin/Hypocretin receptor type 1 (Homo sapiens) (O43613 whole entry, looked up): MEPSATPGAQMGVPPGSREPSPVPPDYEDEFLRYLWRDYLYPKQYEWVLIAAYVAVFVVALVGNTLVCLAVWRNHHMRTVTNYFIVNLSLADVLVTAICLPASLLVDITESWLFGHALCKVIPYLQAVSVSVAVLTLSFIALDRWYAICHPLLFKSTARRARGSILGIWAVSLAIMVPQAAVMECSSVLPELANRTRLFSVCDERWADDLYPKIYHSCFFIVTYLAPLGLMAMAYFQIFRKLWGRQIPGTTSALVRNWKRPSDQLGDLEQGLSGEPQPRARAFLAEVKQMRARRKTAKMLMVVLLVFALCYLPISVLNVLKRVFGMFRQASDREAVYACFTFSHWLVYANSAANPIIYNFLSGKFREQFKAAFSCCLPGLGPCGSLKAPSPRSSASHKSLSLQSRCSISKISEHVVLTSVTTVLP
Regarding `COC(=O)c1sccc1NC(=O)COc1ccc(Cl)cc1`, the inhibition was 19.5% (inactive). The value for `COc1ccc(-n2c(SCC(=O)Nc3ccc4c(c3)OCO4)nnc2C(C)N2CCCCC2)cc1` (stereo not drawn) was 7.85% (inactive). The value for `C[C@H]1COC(=O)[C@H](CC(=O)OC(C)(C)C)C/C=C\C[C@@H](CC(=O)N[C@H](CO)Cc2ccccc2)C(=O)N1` was 0.64% (inactive); that for `COc1cc(C(=O)NC2CCN(C)CC2)ccc1Nc1ncc2c(n1)N(C1CCC(O)CC1)CCC(=O)N2C` (stereo not drawn) was 5.47% (inactive). The value for `Cc1ccc(F)cc1NC(=O)CSCc1c(C)noc1C` was -1.27% (inactive); that for `CCCOc1ccc(Cc2c(O)nc(SC)[nH]c2=O)cc1C` was 11.5% (inactive); that for `CCOCCCNc1nc(-c2ccccc2)nc2ccccc12` was 13.2% (inactive).

Take `CCn1c(O)c(N=NC2=NC(=O)CS2)c2cc(C)ccc21`: the inhibition is 101% (active). With `O=C(NCCc1ccc(F)cc1)c1ccc2nccnc2c1`, the inhibition was 9.11% (inactive). On to `Cc1ccc(S(=O)(=O)N(C)C)cc1NC(=O)C(C)OC(=O)c1ccc2ccccc2n1` (stereo not drawn), for which the inhibition was 7.22% (inactive). The same measure for `COc1ccccc1N(CC(=O)N1CCCCC1)S(=O)(=O)c1ccccc1`: 13.9% (inactive). In the case of `COc1ccc(C)cc1NC(=O)CCS(=O)(=O)c1cccc2nonc12`, the inhibition is 48.1% (inactive).

For the compound `CN1CCN(c2ccc(S(=O)(=O)Nc3ccccc3)cc2[N+](=O)[O-])CC1`, the inhibition was 27.9% (inactive). `CCCN(CC1CC1)C(=O)COC(=O)c1ccc(C)cc1O`: the inhibition is 10.6% (inactive). The same measure for `CCOC(=O)C1CCN(C(=O)CN2C(=O)NC(C)(c3ccc4cc(OC)ccc4c3)C2=O)CC1` (stereo not drawn): 9.95% (inactive); for `COc1ccc(CNC(=O)C[C@H]2C[C@H](C(=O)N3CCOCC3)[C@@]3(C)c4[nH]c5cc(CCC(=O)N(C)C)ccc5c4CCN3C2=O)cc1OC`: 1.77% (inactive); for `Cn1c(-c2ccco2)nc2cc3ccccc3cc21`: 68.2% (active). Consider `CC(=O)N(O)CCCCCNC(=O)CCC(=O)N(O)CCCCCNC(=O)CCC(=O)N(O)CCCCCNC(=O)CCC(=O)O`, for which the inhibition is 3.94% (inactive). Regarding `Cc1ccc(C(=O)OCc2nc(N)nc(Nc3ccccc3C)n2)cc1`, the inhibition was -2.57% (inactive). Take `CCN(C[C@H]1N[C@@](CC)(C(=O)OC)[C@H]2C(=O)N(Cc3ccccc3)C(=O)[C@@H]12)S(=O)(=O)c1ccccc1`: the inhibition was 6.85% (inactive). For `c1csc(-c2cn3c(n2)SCC3)c1`, the inhibition is 2.55% (inactive).

With `O=C1C(=O)N(CCN2CCOCC2)C(c2cccc(Cl)c2)/C1=C(/O)c1ccc2c(c1)OCO2` (stereo not drawn), the inhibition is 13.6% (inactive). `O=C(Nc1ccccc1F)c1ccc(Cn2cc(Br)cn2)cc1`: the inhibition is 8.12% (inactive).

In the case of `O=C(Cc1ccccc1)NNS(=O)(=O)c1ccc([N+](=O)[O-])cc1`, the inhibition was 42% (inactive).

As for `Cc1cc(NC(=O)COc2ccccc2C#N)no1`, the inhibition was 4.54% (inactive). Consider `COc1ccc(C(=O)NC2CCCc3c2cnn3-c2cccc(C)c2C)c(OC)n1` (stereo not drawn), for which the inhibition is 38.4% (inactive). For `COc1ccc2sc(-c3ccc(S(C)(=O)=O)cc3)c(C#Cc3cncn3C)c2c1`, the inhibition is 6.52% (inactive).

With `Cc1ccc(/C=N/NC(=O)c2cc3ccccc3cc2O)o1`, the inhibition is 22.1% (inactive). With `O=C(Nc1ccc(C(=O)N2CCCCC2)cc1)c1cccc([N+](=O)[O-])c1`, the inhibition was 4.33% (inactive).

Regarding `Cc1ccc(NC(=O)COC(=O)C2CC2)cc1S(=O)(=O)N1CCOCC1`, the inhibition is 4.49% (inactive).

With `COC(=O)c1sccc1NS(=O)(=O)c1ccc(F)cc1F`, the inhibition is -2.44% (inactive). Turning to `C=CCSc1nsc(NC(=O)Nc2cccc(C(C)=O)c2)n1`, the inhibition was 58.4% (active). As for `O=C(COC(=O)c1ccc([N+](=O)[O-])o1)NC12CC3CC(CC(C3)C1)C2`, the inhibition was 23.2% (inactive). Regarding `O=c1c2cc([N+](=O)[O-])ccc2nc2n1CCC2`, the inhibition was 59.2% (active).

`COc1ccc(NC(=O)c2ccccc2[N+](=O)[O-])cc1OC`: the inhibition is 10.8% (inactive). In the case of `O=C(N[C@H]1C/C=C\C(c2ccc(F)cc2)N(Cc2ccccc2)C(=O)C1)OCC1c2ccccc2-c2ccccc21` (stereo partly drawn), the inhibition was 14.6% (inactive). With `O=C(Nc1cccc(S(=O)(=O)N2CCOCC2)c1)C12CC3CC(CC(C3)C1)C2`, the inhibition is 4.36% (inactive). Regarding `CCCCN(C)CCNC(=O)C1CCCN(S(=O)(=O)c2cccc3nsnc23)C1` (stereo not drawn), the inhibition was 26.9% (inactive). The same measure for `Cc1cccc(C)c1NC(=O)CCS(=O)(=O)c1cccc2nsnc12`: 70.3% (active). Turning to `O=C(CC1SC(N2CCOCC2)=NC1=O)Nc1ccccc1F` (stereo not drawn), the inhibition is -1.73% (inactive). Take `O=C(Nc1cccc2cccnc12)c1cccc(N2C(=O)CCC2=O)c1`: the inhibition was 92.7% (active). On to `COc1cc(/C=N\Nc2nc(-c3cccs3)c(NC(C)=O)s2)ccc1O`, for which the inhibition is 8.13% (inactive).

With `Oc1ccc(N=Cc2c(O)ccc3ccccc23)cc1`, the inhibition was 54.4% (active). With `Cc1cccc(C)c1Nc1nnc(SCC(=O)NCCCN2CCCC2=O)s1`, the inhibition was 5.99% (inactive).

Regarding `O=C(Cn1cnc2cc([N+](=O)[O-])ccc2c1=O)NC(=O)NCc1ccccc1`, the inhibition is 23.1% (inactive). Turning to `Cc1ccc([C@@H]2CC=C(C(=O)O)[C@H](c3cccc(Cl)c3)N2S(=O)(=O)c2ccc(C)cc2)cc1`, the inhibition was 82.9% (active). The value for `Cc1ccc(-n2nc3ccc(NC(=O)/C=C/c4ccco4)cc3n2)cc1C` was 21.4% (inactive); that for `O=C(CCNC(=O)c1ccccc1Cl)NN=Cc1ccco1` was 9.66% (inactive). The value for `COCCCNC(=S)NC(=O)c1ccc([N+](=O)[O-])cc1` was 89.6% (active); that for `CCC1(CC)Cc2ccccc2-c2nc3ccccc3c(=O)n21` was 8.19% (inactive).

In the case of `COc1cc(Cl)ccc1OCc1cc(C(=O)N(C)CCc2c(C)n[nH]c2C)no1`, the inhibition is 71.9% (active).

With `Cc1ccc(C(=O)NNC(=O)CSc2nnc3ccccn23)cc1`, the inhibition was 0.4% (inactive). Turning to `O=C(CN1C(=O)c2cccc3cccc1c23)Nc1ccccc1`, the inhibition is 26.3% (inactive).

By inhibition is commonly meant the change of the read-out against control, counted positive when it falls.

(Values after PubChem BioAssay AID485270 (The Scripps Research Institute Molecular Screening Center, 2010).)
